Screens from PubChem BioAssay.
A selection: hits, their analogues and other compounds. The true share with any hit is near 9.8%.
HttQ103 aggreg: reduces HttQ103-GFP aggregates in PC12 cells. 220,000 tested, 1.1% active. Potency, µM (highest dose often 46.1 µM), for the others: at the top dose activity change, negative = inhibition, usual class: inhibitors. PC12 HttQ103-GFP aggregates, Acumen cytometry, 40 h. AID 1688; also: potency is read from the fitted curve at half-maximal effect; % is scaled to controls: 0 for no effect and ±100 for the full control effect; nearly all actives have a fitted effect of over 60% in size
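Read-out: GFP aggregate count by laser scanning cytometer (488 nm excitation, 500-530 nm emission, 1–25 µm objects >6 SD above background). Cells: PC12, inducible HTTex1-Q103-GFP, 100 nM tebufenozide; compounds titrated.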
CBFb RUNX1 block: blocks binding between human CBF-beta and RUNX1. Q01196+Q13951. AlphaScreen CBFb-His/RUNX1-biotin binding, biochemical. Potency, µM (highest dose often 59.8 µM), without a hit: at the highest dose activity, negative = inhibition, hits mostly inhibitors. 230,000 tested, under 10 active; also: % of control where 0% means no effect
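AlphaScreen proximity signal reports loss of binding between His-tagged CBF-beta and biotin-labelled RUNX1, each at 30 nM. Proteins are pre-associated for 20 minutes, compounds added for 15 minutes, then beads for 90 minutes, all at ambient temperature.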
KDM4E inh: JMJD2E (human) inhibition. Potency, µM (titrated, usually from 57.1 µM), inactives show at the top dose activity change, negative = inhibition, actives largely listed as inhibitors. JMJD2E catalytic domain, FDH-coupled NADH fluorescence (FDH is formaldehyde dehydrogenase). 230,000 tested, 1.6% active. B2RXH2; active = well fitted inhibition curve with a large enough effect, not every such curve was filed as active; inconclusive = small, poorly fitted or top-dose-only effect, or another doubt; inactive = no such curve, though single readings can be large or run the other way;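 also: potency is read from the fitted curve at half-maximal effect; 0% = wells with enzyme and -100% = buffer wells without enzyme; nearly all actives have a fitted effect of over 50% in size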
HTT ATP protect: Huntington cell model cytoprotection by ATP luminescence; PC12 HTT-Q103 induced, cytoprotection, ATP luminescence, 40 h; Potency, µM (top dose mostly 56.4 µM), inactives show cytoprotection (ATP increase), usual class: activators; 230,000 tested, 0.14% active; also: potency is read from the fitted curve at half-maximal effect; % of control where 0% means no effect; nearly all actives have a fitted effect of over 45% in size
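PC12 cells stably carrying ecdysone-inducible Htt exon 1 (Q103)–GFP were induced with 100 nM tebufenozide (final) alongside library compounds in a dose series. Cytoprotection was scored as retained ATP by ATPlite luminescence.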
HPGD block: inhibitors of human 15-hydroxyprostaglandin dehydrogenase (HPGD); Potency, µM, without a hit: at the highest dose activity change, negative = inhibition, actives largely listed as inhibitors; AID 894; 150,000 tested, 4.3% active; P15428; purified HPGD, NADH fluorescence kinetic, PGE2 substrate; active = well fitted inhibition curve with a large enough effect, not every such curve was filed as active; inconclusive = small, poorly fitted or top-dose-only effect, or another doubt; inactive = no such curve, though single readings can be large or run the other way; also: potency is read from the fitted curve at half-maximal effect; % is scaled to controls: 0 for no effect and ±100 for the full control effect
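20 nM HPGD preincubated 15 min at room temperature with compound in 50 mM Tris-HCl pH 8, 0.01% Tween 20. Started with 1 mM NAD+ and 30 uM prostaglandin E2; NADH fluorescence (360/450 nm) read 5 times over 30-s intervals, last minus first.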
ALDH1A1 inh: inhibitors of human aldehyde dehydrogenase 1A1; P00352; Purified ALDH1A1, NADH fluorescence, propionaldehyde substrate; Potency, µM (top dose mostly 75.3 µM), without a hit: top-dose activity, negative = inhibition, usual class: inhibitors; 220,000 tested, 7.3% active; active = well fitted inhibition curve with a large enough effect, not every such curve was filed as active; inconclusive = small, poorly fitted or top-dose-only effect, or another doubt; inactive = no such curve, though single readings can be large or run the other way;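 also: potency is read from the fitted curve at half-maximal effect; plate controls were no enzyme wells and a reference inhibitor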
* hit, by the source's call; ? = inconclusive; . = not tested or not shown; [ ] = dose if it differs, or a comment. Unless noted, calls follow the shape of the dose curve; as a rule, active = well fitted curve in the direction sought with a large enough effect; inconclusive = small, poorly fitted or top-dose-only effect, or another doubt; inactive = no such curve, though single readings can be large; an effect the other way counts as inactive or inconclusive.

SMILES	HttQ103 aggreg	CBFb RUNX1 block	KDM4E inh	HTT ATP protect	HPGD block	ALDH1A1 inh
Cc1cc(C(F)(F)F)nn1CC(=O)Nc1cccnc1	-3%	-3%	8%	-20%	-16%	11%
CCn1c(SCC(=O)NCc2ccco2)nc2cccnc21	-15%	1%	2%	19%[10 µM]	?	-14%
c1ccc(C(c2nnnn2C2CCCC2)N2CCN(c3nc4ccccc4s3)CC2)cc1 (configuration not stated)	1%	2%	1%	-3%[10 µM]	-7%	14µM*
COc1ccc(CCN2C(=O)CC(NC34CC5CC(CC(C5)C3)C4)C2=O)cc1OC (configuration not stated)	-2%	3%	-3%	13%	.	10µM*
NC(=O)c1c(NC(=S)Nc2ccccc2)sc2c1CCCC2	6%	6%	-18%	-23%	.	7.9µM*
O=C(NNC(=S)Nc1ccc(OC(F)F)cc1)c1cc2c(s1)CCCC2	-2%	-1%	2%	-4%[1.9 µM]	-19%	8.9µM*
[O-][N+]1=c2ccc(Nc3ccccc3)cc2=NC12CCCCC2	?	?	?	-109%	-20%	3.5µM*
CCOC(=O)c1cnc(SCC(=O)Nc2cc(OC)cc(OC)c2)nc1N	7%	1%	7%	8%	1%	-11%
CN(C)c1nc(/C=C(\C#N)C(N)=O)c(Cl)n1-c1ccc(F)cc1	-24%	4%	-2%	?	.	-2%
N#Cc1cc(C(=O)c2cc(F)ccc2O)cn(-c2nccs2)c1=O	-8%	-14%	-28%	0%[10 µM]	11µM*	?
CCCOC(=O)c1c(N)sc2c1CCC2	22%	4%	-15%	-4%	-20%	28µM*
CC1(C)CC(=O)C(C=Nc2ccc3c(c2)OCO3)=C(O)C1	?	1%	?	-31%	-23%	13µM*
O=c1cc(-c2ccco2)nc(-c2cccs2)o1	-7%[9.22 µM]	-4%	-3%	5%	-18%	14µM*
Cc1cc(C)n2nc(CCCCc3nc4nc(C)cc(C)n4n3)nc2n1	?	1%	3%	.	.	17%
CCN(CC)S(=O)(=O)c1ccc(N2CCOCC2)c(NC(=O)c2ccc3ccccc3c2)c1	-6%	7%	?	1%[0.074 µM]	?	?
COC(=O)c1ccc(C(NC(=O)OCc2ccccc2)/C(=C/[C@@H](C)C(=O)NCc2cccnc2)c2cccnc2)cc1 (some centres not stated)	.	-14%	8%	-40%	-3%	9%
Cc1ccc(C2CC(=O)N3CN(c4ccc(Br)cc4)CSC3=C2C#N)o1 (configuration not stated)	13%	0%	-2%	-77%[0.074 µM]	?	?
Cc1ccc(Sc2ccc(NC(=O)CCl)cc2)cc1C	12%	10%	-2%	-9%[10 µM]	?	2µM*
